Test results taken from the supplement of paper PMC11634586.
Counter-ions that a name gives are not always drawn.

System: NCI-H1688
Experiment: inhibition of cell viability relative to untreated control (fraction); higher = stronger growth inhibition, active = 0.5 or more
Details: 30 µM; 24 h
Protocol: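 Natural product library (TargetMol, 640 compounds) screened on NCI-H1688 SCLC cells at 30 µM for 24 h; viability by CCK-8 absorbance at 450 nm, normalised to untreated control and expressed as inhibition rate (fraction). Compounds with >50% reduction in viability were selected as hits.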

SMILES	inhibition of cell viability
COc1ccc2c(c1O)-c1c(OC)c(OC)cc3c1[C@H](C2)N(C)CC3 [S-Isocorydine(+)]	0.0897 (inactive)
CNC1CC(N)C(O)C(OC2OC(CO)C(O)C3OC4(OC(C(N)CO)C(O)C(O)C4O)OC23)C1O (stereo not given) [Hygromycin B]	0.829 (active)
CCC1=C[C@@H]2CN3CCc4c([nH]c5ccccc45)[C@@](C(=O)OC)(C2)[C@@H]13 [Catharanthine tartrate]	-0.101 (inactive)
C=C[C@H]1CN2CC[C@H]1C[C@H]2[C@H](O)c1ccnc2ccccc12 [Cinchonidine]	-0.042 (inactive)
NCCc1c[nH]c2ccc(O)cc12 [Serotonin hydrochloride]	0.104 (inactive)
CN(C)CCc1ccc(O)cc1 [Hordenine]	0.0129 (inactive)
C[C@@H]1[C@H](O)[C@@H](C)/C=C/C=C/CC/C=C/C=C/C=C/C=C/[C@H](O[C@H]2O[C@@H](C)[C@H](O)[C@@H](N)[C@H]2O)C[C@@H]2O[C@](O)(C[C@@H](O)[C@H](O)CC[C@@H](O)C[C@@H](O)C[C@@H](O)CC(=O)O[C@H]1C)C[C@H](O)[C@H]2C(=O)O [Nystatin (Fungicidin)]	0.267 (inactive)
CC[C@@]1([C@@H]2O[C@@H]([C@H]3O[C@@](O)(CO)[C@H](C)C[C@@H]3C)C[C@@H]2C)CC[C@H]([C@]2(C)CC[C@]3(C[C@H](O)[C@@H](C)[C@@H]([C@@H](C)[C@@H](OC)[C@H](C)C(=O)O)O3)O2)O1 [Monensin sodium salt]	0.761 (active)
COc1ccc(CC2NCCc3cc(OC)c(OC)cc32)cc1OC (stereo not given) [Tetrahydropapaverine hydrochloride]	0.125 (inactive)
CN1[C@@H]2C[C@@H](OC(=O)[C@H](CO)c3ccccc3)C[C@H]1[C@@H]1O[C@@H]12 [Scopolamine HBr trihydrate]	0.0269 (inactive)
CC(C)[C@]12O[C@H]1[C@@H]1O[C@]13[C@]1(O[C@H]1C[C@H]1C4=C(CC[C@@]13C)C(=O)OC4)[C@@H]2O [Triptolide (PG490)]	0.948 (active)
NCCc1ccc(O)cc1 [Tyramine]	0.176 (inactive)
O=c1cccc2n1C[C@@H]1CNC[C@H]2C1 [Cytisine]	-0.243 (inactive)
C[C@@H]1CC[C@H]2[C@@H](C)C(=O)O[C@@H]3O[C@@]4(C)CC[C@@H]1[C@]32OO4 [Artemisinin]	0.118 (inactive)
COc1cc2c(cc1OC)C13CCN4CC5=CCOC6CC(=O)N2C1C6C5CC43 (stereo not given) [Brucin]	-0.145 (inactive)
COc1ccc(Cc2nccc3cc(OC)c(OC)cc23)cc1OC [Papaverine hydrochloride]	0.205 (inactive)
CN1[C@@H]2C[C@@H](OC(=O)[C@H](CO)c3ccccc3)C[C@H]1[C@@H]1O[C@@H]12 [Scopolamine HBr]	-0.0423 (inactive)
COc1cc(C2OCC3C(c4cc(OC)c(O[C@@H]5O[C@H](CO)[C@@H](O)[C@H](O)[C@H]5O)c(OC)c4)OCC23)cc(OC)c1O[C@H]1O[C@@H](CO)[C@H](O)[C@@H](O)[C@@H]1O (stereo not given in full) [Eleutheroside E]	0.231 (inactive)
COC1=C[C@]23CCCN2CCc2cc4c(cc2[C@@H]3[C@@H]1O)OCO4 [Cephalotaxine]	0.394 (inactive)
COc1cc([C@@H]2c3cc4c(cc3[C@@H](O)[C@H]3COC(=O)[C@H]23)OCO4)cc(OC)c1O [4'-Demethylepipodophyllotoxin]	0.568 (active)

SMILES	inhibition of cell viability
O=C(O)CC[N+](=O)[O-] [Bovinocidin]	-0.0746 (inactive)
N#C[C@H](O[C@@H]1O[C@H](C(=O)O)[C@@H](O)[C@H](O)[C@H]1O)c1ccccc1 [Laetrile]	0.0291 (inactive)
CC[C@H](C)[C@H]1O[C@]2(C=C[C@@H]1C)C[C@@H]1C[C@@H](C/C=C(\C)[C@@H](O[C@H]3C[C@H](OC)[C@@H](O[C@H]4C[C@H](OC)[C@@H](O)[C@H](C)O4)[C@H](C)O3)[C@@H](C)/C=C/C=C3\CO[C@@H]4[C@H](O)C(C)=C[C@@H](C(=O)O1)[C@]34O)O2.CO[C@H]1C[C@H](O[C@H]2[C@H](C)O[C@@H](O[C@@H]3/C(C)=C/C[C@@H]4C[C@@H](C[C@]5(C=C[C@H](C)[C@@H](C(C)C)O5)O4)OC(=O)[C@@H]4C=C(C)[C@@H](O)[C@H]5OC/C(=C\C=C\[C@@H]3C)[C@]54O)C[C@@H]2OC)O[C@@H](C)[C@@H]1O [Abamectin]	1.01 (active)
C[C@]12CC[C@H](O)C[C@H]1CC[C@@H]1[C@@H]2CC[C@]2(C)[C@@H](c3ccc(=O)oc3)CC[C@]12O [Bufalin]	0.985 (active)
CCCCCCCCC(=O)NCc1ccc(O)c(OC)c1 [Nonivamide]	-0.0291 (inactive)
O=c1ccc2ccc3occc3c2o1 [Isopsoralen]	-0.0131 (inactive)
O=C(O)C1C2CCC(O2)C1C(=O)O (stereo not given) [Sodium Demethylcantharidate]	0.314 (inactive)
C=C[C@H]1CN2CC[C@H]1C[C@@H]2[C@@H](O)c1ccnc2ccccc12 [Cinchonine]	-0.188 (inactive)
CCN1C[C@]2(OC(=O)c3ccccc3NC(C)=O)CC[C@H](OC)[C@@]34[C@@H]2C[C@@H]([C@@H]13)[C@@]1(O)C[C@H](OC)[C@H]2C[C@@H]4[C@]1(O)[C@H]2OC [Lappaconitine]	-0.0777 (inactive)
C/C=C(\C)C(=O)N[C@@H](c1ccccc1)[C@@H](O)C(=O)O[C@H]1C[C@@]2(O)[C@@H](OC(=O)c3ccccc3)[C@@H]3[C@]4(OC(C)=O)CO[C@@H]4C[C@H](O)[C@@]3(C)C(=O)[C@H](OC(C)=O)C(=C1C)C2(C)C [Cephalomannine]	0.721 (active)
C[C@]12CC[C@H](O)C[C@@H]1CC[C@@H]1[C@@H]2CC[C@]2(C)C(=O)CC[C@@H]12 [Epiandrosterone]	-0.0121 (inactive)
CCC1=CC2CN3CCc4c([nH]c5ccccc45)C(C(=O)OC)(C2)C13 (stereo not given) [Catharanthine sulfate]	0.191 (inactive)
CC(C)=CCOc1c2occc2cc2ccc(=O)oc12 [Imperatorin]	0.0251 (inactive)
C[C@@H]1CC[C@@]2(OC1)O[C@H]1[C@@H](O)[C@H]3[C@@H]4CC[C@H]5C[C@@H](O[C@@H]6O[C@H](CO)[C@H](O[C@@H]7O[C@H](CO)[C@@H](O)[C@H](O[C@@H]8OC[C@@H](O)[C@H](O)[C@H]8O)[C@H]7O[C@@H]7O[C@H](CO)[C@H](O)[C@H](O[C@@H]8O[C@H](CO)[C@@H](O)[C@H](O)[C@H]8O)[C@H]7O)[C@H](O)[C@H]6O)[C@H](O)C[C@]5(C)[C@H]4CC[C@]3(C)[C@H]1[C@@H]2C [Digitonin]	1.01 (active)
CCC1(O)C(=O)OCc2c1cc1n(c2=O)Cc2cc3ccccc3nc2-1 (single isomer, unassigned; (+)) [(+)-Camptothecin]	0.979 (active)
C1=C2CCCN[C@H]2[C@@H]2C[C@H]1[C@H]1CCCCN1C2 [Aloperine]	0.311 (inactive)
NCCc1ccccc1 [Phenethylamine]	-0.183 (inactive)
COc1ccc2c3c([nH]c2c1)C(C)=NCC3 [Harmaline]	-0.11 (inactive)
CC1=C2C(=O)[C@H]3[C@@H](CC=C4C[C@@H](O)CC[C@@]43C)[C@@H]2CC[C@]12O[C@@H]1C[C@H](C)CN[C@H]1[C@H]2C [Jervine]	0.601 (active)
C[C@H]1C(=O)O[C@@H]2CCN3CC=C(COC(=O)[C@](C)(O)[C@]1(C)O)[C@H]23 [Monocrotaline]	0.161 (inactive)
